Measurements as given in ChEMBL document CHEMBL4513146, “CO-ADD screening of Karazin Kharkiv National University (Ukraine) compounds”.
Measured potencies and affinities stand elsewhere.

tested on: Escherichia coli; conditions: Concentration 32 ug.mL-1;; ASSAY_TEST Inhibition of Bacterial Growth; detection method Absorption (OD600); MEDIA CAMHB; plate type 384well; NBS; CORNING #3640; time 18 hr

Row | SMILES | Inhibition
1 | COc1ccc(NC(=O)Cn2nc3c(Oc4ccccc4)nccn3c2=O)cc1OC | -7.24%
2 | COc1ccccc1Cn1c(=O)c2sccc2n2c(=O)n(Cc3ccc(Br)cc3)nc12 | 2.24%
3 | Cc1cc2nn(CC(=O)Nc3ccc(F)cc3Cl)c(=O)n2c(Nc2ccc(F)cc2)n1 | -0.12%
4 | Cc1nnc2c(=O)n(CC(=O)Nc3ccc(C(C)C)cc3)c3ccccc3n12 | -2.69%
5 | O=c1c2sccc2n2c(=O)n(Cc3ccccc3Cl)nc2n1CCc1ccccc1 | 0.77%
6 | CCCCOc1ccc(-c2cc3c4nnc(SCC(=O)Nc5cc(C)ccc5OC)n4ccn3n2)cc1 | -22.73%
7 | CCc1ccccc1Sc1nccn2c(=O)n(CC(=O)NCc3ccc(OC)cc3)nc12 | -1.47%
8 | CC(C)c1nnc2c(SCC(=O)Nc3cccc(Cl)c3)nc3ccccc3n12 | 0%
9 | COc1ccc(NC(=O)c2ccc3nn(CC(=O)Nc4ccc(C(F)(F)F)cc4)c(=O)n3c2)cc1 | -5.89%
10 | CC(=O)c1cccc(NC(=O)CSc2nnc3ccc(C(=O)Nc4cccc(F)c4)cn23)c1 | -3.3%
11 | Cc1cccc(CN(c2cc(C)cc(C)c2)S(=O)(=O)c2cccn3c(C)nnc23)c1 | -0.75%
12 | Cc1ccc(NC(=O)Cn2nc3ccc(-c4ccc(Cl)cc4)nn3c2=O)cc1 | -0.85%
13 | CC(C)c1ccc(NC(=O)Cn2nc3c(SCc4ccccc4)nccn3c2=O)cc1 | -7.26%
14 | COc1ccc(-c2cc3c4nn(CC(=O)NCc5ccccc5Cl)c(=O)n4ccn3n2)cc1 | 0.93%
